# Results reported in PubChem BioAssay AID372 (MTDP, 2006).
# In all, about 100,000 compounds went through this assay and about 770 (0.77%) were called active. The list comes from a sample in which actives are over-represented; it also holds similar structures and randomly drawn compounds. Values without a mark were called inactive. Rule as the data show it: active = inhibition above about 50%; inactive = the rest.
# Biological target: Gag-Pol polyprotein (Human immunodeficiency virus type 1 group M subtype B (isolate HXB2)) (UniProt P04585)
# Assay: RNase H inhibition, HIV 1 Gag Pol polyprotein, FRET biochemical assay, screening (AID 372)
# Details: HIV-1 RT RNase H, FRET RNA/DNA substrate fluorescence; at 10 µM; active compounds read high
row,SMILES,inhibition
1,COc1ccc(N(CC(=O)N2CCCCC2)S(=O)(=O)c2ccccc2[N+](=O)[O-])c(OC)c1,2%
2,COc1ccc(N2C(=O)/C(=C/c3cccn3-c3ccccc3)C(=O)NC2=S)cc1,54% (active)
3,O=C1/C(=C\c2ccc(O)c(O)c2)SC(=S)N1c1ccc(F)cc1,74% (active)
4,CCC(Oc1ccccc1)C(=O)Nc1cc(Cl)ccc1Cl (stereo unspecified),40%
5,COc1ccc(-c2nc3cc(NC(=O)c4ccc(C)c([N+](=O)[O-])c4)ccc3o2)cc1OC,3%
6,COc1ccc(C2CC(=O)C3=C(C2)NC(C)=C(C(=O)OCC(C)C)C3c2ccc(OC)c(OC)c2)cc1 (stereo unspecified),8%
7,Cc1cccc(C(=O)NC(=S)Nc2ccc(-c3nc4ccccc4s3)cc2)c1,35%
8,COc1cc(/C=N/N2C(=O)c3cccc4cccc(c34)C2=O)cc(I)c1O,13%
9,O=C1NC(=S)S/C1=C/c1cc(Br)ccc1O,24%
10,O=C(CSc1nc2ccccc2s1)NNC(=S)Nc1ccc(Cl)cc1,65% (active)
11,O=C(Nc1cccc(-c2nc3cc(Cl)ccc3o2)c1)c1cccc(F)c1,21%
12,O=C(CC1OC(=O)c2ccccc21)c1ccccc1 (stereo unspecified),1%
13,COc1cccc2cc(-c3csc(Nc4ccc(C(C)=O)cc4)n3)c(=O)oc12,14%
14,COc1ccc(C(=O)Nc2cccc(/C=C/C(=O)c3ccccc3)c2)cc1OC,3%
15,O=C(N/N=C/c1ccc(Cl)c([N+](=O)[O-])c1)c1ccc(O)c(O)c1,53% (active)
16,Cc1ccc2nc(-c3ccc(NC(=O)/C=C\c4ccccc4)cc3)oc2c1,40%
17,CCC(Oc1ccccc1)C(=O)Nc1cc(OC)c(Cl)cc1OC (stereo unspecified),12%
18,O=C1C(=Cc2ccc(I)o2)C(=O)c2ccccc21,9%
19,COc1cc(NC(=O)c2cccc(Br)c2)ccc1NC(=O)c1cc2ccccc2o1,51% (active)
20,O=C(NC(=S)Nc1ccc(Cl)c([N+](=O)[O-])c1)c1ccc(-c2ccccc2)cc1,13%
21,CCOC(=O)c1ccc(NC(=O)Nc2nc(-c3ccccc3)cs2)cc1,0%
22,CC1=NN(c2ccc(S(N)(=O)=O)cc2)C(=O)/C1=C\c1ccc(-c2cc([N+](=O)[O-])ccc2Cl)o1,46%
23,COc1ccc2nc(N/C(N)=N/S(=O)(=O)c3ccc(C)cc3)nc(C)c2c1,5%
24,O=C1NC(=O)N(c2ccccc2)C(=O)/C1=C\c1cccn1-c1ccc([N+](=O)[O-])cc1,22%
25,CS(=O)(=O)N(Cc1ccc(Cl)cc1)c1ccc(C(=O)N2CCOCC2)cc1,8%
26,CCOc1ccc(N2C(=O)/C(=C/c3ccc(-c4ccccc4C(=O)O)o3)C(=O)NC2=S)cc1,15%

row,SMILES,inhibition
1,CCOc1ccc(/C=N/n2c(-c3ccc(OC)cc3)n[nH]c2=S)cc1OC,12%
2,CCOC(=O)C1=C(C)N=c2s/c(=C/c3ccc(-c4cccc(Cl)c4)o3)c(=O)n2C1c1ccc(OC)c(OC)c1 (stereo unspecified),52% (active)
3,CCN1C(=O)NC(c2ccc(Br)cc2)C(C(=O)OCCOC)=C1C (stereo unspecified),0%
4,Cc1cc(=O)[nH]c(N/N=C/c2cccnc2)n1,0%
5,O=C1C=CC(=O)N1c1ccc(-c2cc(-c3ccccc3)nc(-c3ccc(N4C(=O)C=CC4=O)cc3)n2)cc1,54% (active)
6,CC(=O)c1cccc(NC(=O)c2ccc(-c3ccccc3[N+](=O)[O-])o2)c1,13%
7,CCN(CC)c1nc(-c2ccccc2)c2cc(Cl)ccc2n1,12%
8,COc1ccc(-n2nc3cc(C)c(NC(=O)c4cc(Cl)ccc4Cl)cc3n2)cc1,35%
9,Cc1ccc(NC(=O)c2c(NC(=O)C(F)(F)F)sc3c2CCC3)c(C)c1,13%
10,CCOc1cc(/C=C2\SC(N)=NC2=O)ccc1OCCOc1ccc(Cl)c(C)c1,30%
11,O=C(O)c1ccc(-n2c(/C=C\c3ccccc3)nc3ccccc3c2=O)cc1,7%
12,Cc1nc(=O)c(-c2ccccc2)c(C)n1-c1ccc(C(=O)O)c(O)c1,0%
13,N#CC(C#N)=Cc1cn(-c2ccccc2)nc1-c1cc2ccccc2oc1=O,56% (active)
14,O=C1NC(=O)N(c2ccc(Cl)cc2)C(=O)/C1=C/c1cccn1-c1ccccc1,12%
15,O=C(/C=C/c1ccc(-c2ccccc2[N+](=O)[O-])o1)Nc1ccc(-c2nc3ccccc3o2)cc1,45%
16,CC(C)NC(=O)C12CC3(C)CC(C)(CC(C)(C3)C1)C2,0%
17,Cc1ccc(-n2c(C)cc(/C=N/NC(N)=S)c2C)cc1,15%
18,Nc1c(S(=O)(=O)O)cc(S(=O)(=O)O)c2cccc(O)c12,23%
19,O=C(Nc1nnc(C(c2ccccc2)c2ccccc2)s1)Nc1ccc(Cl)cc1Cl,52% (active)
20,COc1cccc(C(=O)Nc2ccc(-c3cnc(-c4ccc(NC(=O)c5cccc(OC)c5)cc4)nc3)cc2)c1,50% (active)
21,COC(=O)c1cc(C(=O)NC2CCSC2=O)cc([N+](=O)[O-])c1 (stereo unspecified),10%
22,Cc1ccc2oc(-c3ccc(NC(=O)/C=C\c4ccccc4)cc3)nc2c1,52% (active)
23,Cc1ccc2cccc(OS(=O)(=O)c3cc(Cl)ccc3C)c2n1,47%
24,COc1ccc(/C=C2\SC(=S)N(Nc3ccccc3)C2=O)cc1OC,55% (active)
25,COc1cc(C(=S)N2CCOCC2)cc(I)c1O,45%
26,Cc1ccc(/C=C2/SC(=S)N(CCC(=O)Nc3ccc(Br)cc3)C2=O)cc1,0%

row,SMILES,inhibition
1,Cc1cc(C)c(S(=O)(=O)Nc2cc(Br)c(O)c3ccccc23)c(C)c1,18%
2,O=C(NC(=S)Nc1ccc(O)c(-c2nc3ccccc3s2)c1)c1ccc(Cl)cc1,54% (active)
3,C[n+]1ccc(C(=O)N/N=C/c2ccc(Cl)cc2Cl)cc1,0%
4,O=C(Nc1ccc(F)cc1F)c1cccc(I)c1,4%
5,COc1cc(C=O)ccc1OCCOc1cccc(C)c1C,12%
6,Cc1ccc(-n2c(/C=C3/C(=O)N(C)c4ccc(Br)cc43)nc3ccccc3c2=O)cc1,2%
7,COc1ccc2nc(-c3ccccc3)c(-c3ccccc3)nc2c1,6%
8,COc1cc(/C=C2\C(=O)N(c3nc(-c4ccc(Cl)cc4)cs3)N=C2C)cc(OC)c1OC,45%
9,Cc1c(NC(=O)c2cc(Cl)ccc2Cl)cccc1-c1nc2ccccc2s1,9%
10,Cc1cc(C)c2oc(-c3ccc(NC(=O)/C=C/c4cccc([N+](=O)[O-])c4)cc3)nc2c1,16%
11,CC1(C)C(c2ccccc2)=NC(c2ccccc2F)=[N+]1[O-],0%
12,Brc1cccc(-c2nc(-c3cccnc3)no2)c1,28%
13,COc1ccccc1/C=C/C(=O)c1c(-c2ccccc2)c2cc(Cl)ccc2[nH]c1=O,60% (active)
14,COc1ccc(-n2nc3ccc(NC(=O)/C=C/c4ccco4)cc3n2)cc1,48%
15,COc1cccc(/C=N/NC(=O)c2ccccc2O)c1,11%
16,Cc1ccc(OCCOCCN2CCC(C)CC2)cc1,15%
17,COc1ccc(OC)c(C2NC(=S)NC(C)=C2C(=O)OCCOc2ccccc2)c1 (stereo unspecified),50% (active)
18,CCOC(=O)C1=NN(c2ccccc2)C(=O)/C1=C\c1ccc(F)cc1,0%
19,C=CCc1cccc2cc(C(=O)Nc3ccc(C)c(Cl)c3)c(=O)oc12,0%
20,C[n+]1cccc(C(=O)NCCOC(=O)c2ccc(F)cc2)c1,0%
21,CC(=O)C1=C(Nc2ccc(Br)cc2)CC(C)(O)C(C(C)=O)C1c1ccc([N+](=O)[O-])cc1 (stereo unspecified),4%
22,O=C(Nc1ccc2oc(-c3ccccc3)nc2c1)c1ccc2c(c1)OCCO2,11%
23,COc1ccc(-n2nc3cc(C)c(NC(=O)c4ccc([N+](=O)[O-])cc4)cc3n2)cc1,10%
24,Cc1ccc([N+](=O)[O-])cc1-c1[nH]c(-c2cccc(O)c2)nc1-c1ccccc1,32%
25,Cc1cccc(C=Nn2c(-c3ccccc3)n[nH]c2=S)c1,22%
26,Cc1oc(C(C)(C)C)cc1C(=O)Nc1cccc(O)c1,1%

row,SMILES,inhibition
1,COc1cc2ccccc2cc1C(=O)NC(=S)Nc1cccc(-c2nc3ccccc3s2)c1C,15%
2,Cc1ccc(N2C(=O)/C(=C/c3ccc(Cl)cc3)SC2=S)cc1C,5%
3,CCOc1ccccc1N(CC(=O)Nc1cccc(Br)c1)S(C)(=O)=O,16%
4,CCN1C(=O)/C(=C/c2cc(Cl)cc(Cl)c2OCCOc2ccccc2OC)SC1=S,7%
5,O=C(c1c(F)cccc1F)N1CCN(c2cc(N3CCCC3)c(F)cc2[N+](=O)[O-])CC1,11%
6,Cc1cc(/C=N/NC(N)=S)c(C)n1-c1cccc([N+](=O)[O-])c1,52% (active)
7,O=C(O)CCCN1C(=O)/C(=C/c2cccc(Br)c2)SC1=S,10%
8,CN1C(=O)C(=Cc2ccc(-c3ccc(Cl)c([N+](=O)[O-])c3)o2)C(=O)N(C)C1=S,30%
9,CCOC(=O)c1c(C)oc2c(F)c(F)c(F)c(F)c12,22%
10,CC(=O)N1CCN(c2ccc(NC(=O)c3ccc(-c4ccccc4)cc3)cc2)CC1,5%
11,Cc1ccc(N2C(=O)NC(=O)/C(=C\c3cccc(C(F)(F)F)c3)C2=O)cc1C,5%
12,Cc1sc(NC(=O)c2ccco2)c(C#N)c1C,7%
13,CC1=C(C(=O)Nc2ccc(C)c(Cl)c2)C(c2cccc([N+](=O)[O-])c2)NC(=O)N1 (stereo unspecified),6%
14,COc1ccc2c(c1)CC/C(=C\c1ccc([N+](=O)[O-])cc1)C2=O,4%
15,COc1ccc(-c2cccc(=O)o2)cc1,0%
16,COc1ccc(C(=O)Nc2cccc(-c3nc4cc(C)ccc4o3)c2)cc1[N+](=O)[O-],1%
17,Cc1ccc(-c2nc3ncccc3o2)cc1NC(=S)NC(=O)/C=C/c1ccccc1,5%
18,Cc1c(O)ccc(C(=O)Cc2ccccc2Cl)c1O,10%
19,CC(=O)c1cccc(N/C=C\C(=O)c2ccc(Cl)c(Cl)c2)c1,10%
20,O=C(CSc1cc(Cl)ccc1Cl)Nc1cccc(C(F)(F)F)c1,9%
21,COc1cc(/C=C(\C#N)c2nc3ccccc3s2)cc(Br)c1O,5%
22,COc1cc(/C=C/C(=O)c2c(-c3ccccc3)c3cc(Cl)ccc3[nH]c2=O)cc(Br)c1OC,26%
23,CS(=O)(=O)N1CCN(Cc2ccccc2Cl)CC1,0%
